# According to PubChem BioAssay AID431 (Sanford-Burnham Center for Chemical Genomics, 2006):
# Screen size: about 63,000 compounds; about 1,100 (1.7%) were called active. This is one part of a sample in which actives are shown more often than they occur. Potency and affinity values are given separately. A number with no mark means an inactive call.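 The calls were made as follows: active = compounds whose percent cytotoxicity in the single-dose primary screen, scaled between solvent and toxic-drug controls, exceeds 50; inactive = the rest.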
# Assay: cytotoxicity in KRAS-transformed pancreatic duct cells, primary screen, cell-based, fluorescence, HTS (AID 431);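 also: 0% = DMSO solvent wells and 100% = doxorubicin-treated wells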
# Settings: HPDE-C7K KRASV12 cells, Alamar Blue viability, 48 h; at 10 µM; hits give high values
row,SMILES,cytotoxicity
1,COn1cnnc1-c1ccccc1,-14.1%
2,COc1ccc(-n2nnnc2SCC(N)=O)cc1,-7.1%
3,Cc1ccc(C(=O)N(CC(=O)NC2CCCC2)Cc2cccs2)s1,5.4%
4,CC1(C)COCN1S(=O)(=O)c1ccc(C(=O)Nc2nnc(-c3ccc(Cl)s3)o2)cc1,93.6% (active)
5,CC(C)c1nc(SCc2c(F)cccc2Cl)c2c(=O)n(C)c(=O)n(C)c2n1,70.4% (active)
6,Nc1c(Br)cc(Br)c(N2CCCC2=O)c1Br,0.5%
7,Cc1cc(C(=O)OCC(=O)NC(=O)NC(C)(C)C)c(C)o1,-3.4%
8,COc1ccccc1C1C2CCCCC2(O)CCN1CC(=O)Nc1ccccc1 (stereo unspecified),-7.4%
9,CCc1c(C)sc(NC(=O)c2cccs2)c1C(=O)OC(C)C,51.6% (active)
10,O=C1CN(C(=O)c2cccs2)c2ccccc2N1,-12.5%
11,C=CCOc1nc2c(c(=O)n(C)c(=O)n2C)n1Cc1ccc(Cl)cc1Cl,-24.2%
12,N#Cc1nc(Cc2cccc3ccccc23)oc1NCc1ccco1,63.1% (active)
13,CC(C)OCC(O)CN (stereo unspecified),-11.2%
14,Cc1nnc(Sc2nc(Sc3nnc(C)s3)nc(N3CCN(C)CC3)n2)s1,102% (active)
15,CCN(CC)C(=O)c1csc(Nc2ccc(C)cc2)n1,-18.4%
16,C=CCn1c(=O)c(C#N)cc2c(=O)n3ccccc3nc21,4.5%
17,COC(=O)C(C(=O)OC)=C(/C=C/N(C)C)N(C)C,0.2%
18,COc1ccc(OC)c(NC(=O)c2cc3n(n2)C(C(F)(F)F)CC(c2ccc4c(c2)OCO4)N3)c1 (stereo unspecified),42.4%
19,COc1ccc(C2=Nn3c(nnc3-c3ccccc3)SC2)cc1OC,0.4%
20,Oc1ccc(Br)cc1-c1cc(-c2ccccc2F)[nH]n1,18%
21,Nc1nonc1C(=O)NCCN=Cc1cc(Cc2ccccc2)cc(Br)c1O,82.8% (active)
22,N#Cc1c(NC(=O)CN2CCOCC2)oc(-c2ccccc2)c1-c1ccccc1,10.6%
23,CCCCCCc1cc2cc(C(=O)NC)c(=N)oc2cc1O,30.5%
24,Oc1ccc(-c2nc(-c3ccc(O)c(O)c3)cs2)cc1,79.5% (active)

row,SMILES,cytotoxicity
1,CN1CCCN(C(c2ccccc2)c2ccc(Cl)cc2)CC1 (stereo unspecified),51% (active)
2,CCOc1ccc(Cc2nn[nH]n2)cc1,-19.6%
3,N#Cc1ccc(NC(=O)Nc2ccc(Cl)cc2)cc1,67.5% (active)
4,O=C1CCC(=O)N1c1cccc(-c2nc3ccccc3o2)c1,1.5%
5,Cc1nc2c(c(=O)n1CCC1=CCCCC1)c1nc3ccccc3nc1n2/N=C/c1ccco1,63.1% (active)
6,COc1ccc(N2CCN(Cc3nc(N)nc(Nc4ccc(C)c(Cl)c4)n3)CC2)cc1,19.1%
7,COc1ccc(S(=O)(=O)Cc2ccc(C(=O)N3CCN(c4cccc(C)c4C)CC3)o2)cc1,48.2%
8,Cc1cc(NS(=O)(=O)c2ccc(NC(=O)Nc3ccccc3)cc2)no1,-21%
9,COc1ccccc1C(=O)Oc1cc(N)n(S(=O)(=O)c2ccc(C)cc2)n1,-5.5%
10,Cn1c(-c2cc(Br)ccc2O)n[nH]c1=S,0.6%
11,O=C(Cn1c(=O)oc2ccccc21)N1CCCCC1,-21%
12,CCSC1=C(C#N)C(c2ccccc2OC)CC(=O)N1 (stereo unspecified),-0.5%
13,Nc1nc(SCC(=O)N2CCCc3ccccc32)[nH]c(=O)c1-c1ccccc1,2.5%
14,CCCN(CCC)S(=O)(=O)c1ccc(C(=O)Nc2nnc(CSC)o2)cc1,2.7%
15,CC(C)c1ccc2oc(-c3ccc(N)cc3)nc2c1,-11.3%
16,CCOc1nc(-c2ccccc2)ccc1-c1noc(-c2ccc(OC)c(OC)c2)n1,20.5%
17,c1ccc(CNc2nc3ccccc3[nH]2)cc1,-13.8%
18,NC(=O)c1ccsc1NC(=O)c1nc(-c2ccccc2)n(-c2ccccc2)n1,9.4%
19,Nc1cc(N)nc(SCCOc2ccccc2F)n1,-15.6%
20,CCc1ccc(OCc2nc(-c3ccccn3)no2)c(Br)c1,30.6%
21,CC(C)(C)NC(=O)c1ccc(COc2ccccc2Br)o1,-20.3%
22,O=C(c1ccncc1)N1CCN(C(=O)c2ccncc2)CC1,-16.4%
23,CCN(C(=O)CSc1nnc(Cn2nnc3ccccc32)o1)c1nc(-c2ccccc2)cs1,-0.5%
24,CC(C)C(c1nnnn1C1CCCC1)N1CCc2ccccc21 (stereo unspecified),-8.4%

row,SMILES,cytotoxicity
1,CC(=O)C1=C(C)N=c2s/c(=C/c3ccc4c(c3)OCO4)c(=O)n2C1c1ccc(N(C)C)cc1 (stereo unspecified),-0.2%
2,CC1CCCCC1NC(=O)CSc1nc2ccccc2c(=O)n1Cc1ccco1 (stereo unspecified),-6.9%
3,Cc1nnc2sc(-c3cccc(NC(=O)c4cccnc4)c3)nn12,-1%
4,CCc1nc(SCC(=O)c2ccc(C)c(C)c2)n[nH]1,-2.5%
5,Cc1nnc2n1NC(c1ccc(Cl)cc1)C(C(=O)N1CCC(C)CC1)S2 (stereo unspecified),-14.7%
6,N#Cc1nc(COc2ccc(F)cc2)oc1NCCN1CCOCC1,-2.9%
7,Cc1cc(-c2ccccc2)c(C#N)c(N)n1,12.6%
8,Cc1cccc(N2CCN(C(=O)C3CCCN(S(=O)(=O)c4cccc5cccnc45)C3)CC2)c1C (stereo unspecified),24.5%
9,CS(=O)(=O)c1ccc2nc(NC(=O)Cc3ccccc3)sc2c1,2.6%
10,COc1ccccc1OCc1nc2c3c(-c4ccccc4)c(-c4ccccc4)oc3ncn2n1,9.1%
11,CCOC(=O)c1ccc(N2C(=O)C(C)=C(C)C2=O)cc1,35.6%
12,CCN(CC)S(=O)(=O)c1cc(C(=O)Oc2ccccc2OC)ccc1OC,2.8%
13,CCOc1ccc(NC(=O)CN2CCN(CC(=O)Nc3ccc4c(c3)OCCO4)CC2)cc1,-5.7%
14,FC(F)(F)c1cc(-c2ccco2)nc(-n2cnc3ccccc32)n1,41.5%
15,Cc1occc1-c1nc(-c2ccncc2)no1,-13.6%
16,Cc1ccc(S(=O)(=O)N(C)CCCC(=O)NCc2ccc3c(c2)OCO3)cc1,-7.5%
17,Cc1ccc(Oc2ccc(NC(=O)c3ccco3)cc2)cc1,84.2% (active)
18,Cn1c(SCC(=O)NC(C)(C)C)nnc1-c1ccc(C(C)(C)C)cc1,8.1%
19,Cc1c(C(=O)OCCOC(C)C)[nH]c2c1C(=O)CC(c1ccco1)C2 (stereo unspecified),68.1% (active)
20,COc1ccc(C(=O)O)cc1F,2.5%
21,CCOC(=O)C1=C(C)NC2=C(C(=O)c3ccccc32)C1c1cccnc1 (stereo unspecified),12.3%
22,COc1ccc(C(=O)Oc2ccc(C(C)=O)cc2)c(OC)c1,3.6%
23,Cn1c(NCCCN2CCOCC2)nc2c1c(=O)n(Cc1ccc(Cl)c(Cl)c1)c(=O)n2C,54.6% (active)
24,CCOc1ccccc1N1CCN(c2nc(N)c(C#N)c(CC#N)c2C#N)CC1,-11.4%

row,SMILES,cytotoxicity
1,Cc1ccc(S(=O)(=O)Cn2nnnc2CN2CCCC3(CCCCC3)C2)cc1,4.3%
2,CCN(CC)CCCN1C(=O)c2oc3ccccc3c(=O)c2C1c1cccc(OC)c1OC (stereo unspecified),-9.4%
3,CCCCC(=O)c1c(O)c2ccccc2oc1=O,17.2%
4,CCOC(=O)Oc1ccc2oc(=O)cc(C)c2c1,10.2%
5,CCSc1ncnc2c(C#N)c3n(c12)CCCCC3,-17%
6,CC1CCCC(C)N1C(=O)Cn1c(=O)sc2ccccc21 (stereo unspecified),0.8%
7,Cc1ccc2c(c1)[nH]c1c(N3CCN(Cc4ccccc4)CC3)ncnc12,107% (active)
8,COc1ccc(S(=O)(=O)N(C)CC(=O)NC2CC2)cc1,-20.5%
9,NC(=O)c1c(NC(NC(=O)c2ccco2)(C(F)(F)F)C(F)(F)F)sc2c1CCCC2,51.3% (active)
10,COc1ccc2c(c1OC)C(=O)N1c3ccccc3C(=O)N(c3ccccc3)C21 (stereo unspecified),38.7%
11,Cc1ccccc1-c1nnc2s/c(=C\c3ccc(N(C)C)cc3)c(=O)n12,3.5%
12,Cc1ccc(SCc2[nH]nc3c2C(c2ccc(C)o2)C(C#N)=C(N)O3)cc1 (stereo unspecified),10.8%
13,O=C(c1ccccc1F)N1CCN(c2cccc(C(F)(F)F)c2)CC1,-5.2%
14,COc1ccc(CCNC(=O)c2c(O)c3cccc4c3n(c2=O)CC4)cc1OC,3.1%
15,CCOC(=O)Nc1cc(=O)c2ccccc2o1,38.2%
16,C=C(C)c1ccc(C(C)(C)NC(=O)NCc2ccco2)cc1,8.8%
17,c1ccc(CN2CCN(c3ncnc4nc[nH]c34)CC2)cc1,-3.8%
18,CCc1oc2ccccc2c1C(=O)CCN1CCCCC1,9.9%
19,CCCCCOc1ccc(OC(=O)c2ccncc2)cc1,-0.5%
20,CCCSc1nnc(NC(=O)Nc2ccccc2)s1,-9.2%
21,COc1ccc(OC)c(-c2nnc(NC(=O)C(C)Sc3nncn3C)s2)c1 (stereo unspecified),4.7%
22,Cc1ccc(C)c(C(=O)CSc2nnnn2-c2cccnc2)c1,0.6%
23,CCN1C(=O)c2cccc3c(NC(=O)c4cccc(N5C(=O)CCC5=O)c4)ccc1c23,-10.7%
24,COc1ccc(C(C(=O)OC(C)CN(C)C)c2ccccc2)cc1 (stereo unspecified),-8.5%
